The nature of assay [1]: qHTS assay to identify small molecule antagonists of the glucocorticoid receptor (GR) signaling pathway - cell viability counter screen (AID 720693). Also: nearly all actives have a fitted effect of over 55% in size. Also: potency is read from the fitted curve at half-maximal effect. On the technique in general: Quantitative high-throughput screening tests each substance at several concentrations.
Assay [2] can be described thus: qHTS assay for identifying genotoxic compounds that show differential cytotoxicity against isogenic chicken DT40 cell lines with known DNA damage response pathways - wild type cell line (AID 743012). Also: nearly all actives have a fitted effect of over 60% in size. Also: potency is read from the fitted curve at half-maximal effect. The gist of the method: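 300 wt DT40 cells/well; cpd (DMSO) pintool-transferred after ~0.5 h at 37 C/5% CO2; 40 h incubation; CellTiter-Glo added, 30 min RT; luminescence read.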

A short description of assay [3]: qHTS assay for identifying genotoxic compounds that show differential cytotoxicity against isogenic chicken DT40 cell lines with known DNA damage response pathways - Rev3 mutant cell line (AID 743014). Also: nearly all actives have a fitted effect of over 55% in size. Also: potency is read from the fitted curve at half-maximal effect.
Assay [4] can be described thus: qHTS assay for identifying genotoxic compounds that show differential cytotoxicity against isogenic chicken DT40 cell lines with known DNA damage response pathways - Rad54/Ku70 mutant cell line (AID 743015). Also: nearly all actives have a fitted effect of over 60% in size. Also: potency is read from the fitted curve at half-maximal effect.
Assay [5] in a line: qHTS assay to identify small molecule antagonists of the androgen receptor (AR) signaling pathway - cell viability counter screen (AID 743033; also: nearly all actives have a fitted effect of over 45% in size).
Assay [6] in a line: qHTS assay to identify small molecule antagonists of the androgen receptor (AR) signaling pathway using the MDA cell line - cell viability counter screen (AID 743041; also: nearly all actives have a fitted effect of over 45% in size; also: potency is read from the fitted curve at half-maximal effect). The gist of the method: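 Viability read by CellTiter-Fluor fluorescence in the same wells as the antagonist screen, added after 15.5 h of a 16 h, 37C exposure. Human breast carcinoma MDA-kb2 AR-luc cells, compounds co-dosed with agonist R1881.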

The nature of assay [7]: qHTS assay to identify small molecule antagonists of the thyroid receptor (TR) signaling pathway - cell viability counter screen (AID 743064). Also: nearly all actives have a fitted effect of over 50% in size. Also: potency is read from the fitted curve at half-maximal effect. The gist of the method: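 Plate GH3.TRE-Luc cells; incubate 4 h at 37 °C; add compound, then T3 to 1 nM final; incubate 23.5 h; add CellTiter-Fluor; incubate 30 min at 37 °C, 5% CO2; read fluorescence.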
Assay [8] is described as follows: qHTS assay to identify small molecule antagonists of the thyroid receptor (TR) signaling pathway (AID 743065). Also: series mostly up to about 70 µM; nearly all actives have a fitted effect of over 55% in size. The gist of the method: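 Antagonism measured as loss of luciferase signal in GH3 cells stably carrying a TRE-luciferase reporter, co-treated with compound and T3 (1 nM final) for 23.5 h at 37 C. Viability was read in the same well by CellTiter-Fluor.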

Assay [9] has as its system thyroid hormone receptor (rat, GH3 cells). The assay can be described thus: qHTS assay to identify small molecule agonists of the thyroid receptor (TR) signaling pathway (AID 743066; calls by dose curve).
Assay [10] can be described thus: qHTS assay to identify small molecule antagonists of the estrogen receptor alpha (ER-alpha) signaling pathway using the BG1 cell line - cell viability counter screen (AID 743081).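 Also: compound given together with 17beta-estradiol as the ER stimulus; nearly all actives have a fitted effect of over 45% in size.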 Also: potency is read from the fitted curve at half-maximal effect.
The target in assay [11] is Aromatase (Homo sapiens) (UniProt P11511). The assay can be described thus: qHTS assay to identify aromatase inhibitors (AID 743083). Also: nearly all actives have a fitted effect of over 55% in size. Also: potency is read from the fitted curve at half-maximal effect.
Assay [12] is described as follows: qHTS assay to identify small molecule antagonists of the estrogen receptor alpha (ER-alpha) signaling pathway - cell viability counter screen (AID 743074; calls by dose curve;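 also: HEK293 cells carrying ER-alpha-UAS-bla reporter stimulated with 17beta-estradiol; nearly all actives have a fitted effect of over 45% in size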).
Assay [13] concerns the target Androgen receptor (Homo sapiens) (UniProt P10275). The assay can be described thus: qHTS assay to identify small molecule agonists of the androgen receptor (AR) signaling pathway (AID 743036; active = well fitted activation curve with a large enough effect in the signal ratio in the repeat runs, with a control signal flat, not every such curve was filed as active; the % refers to the signal ratio). In short, it runs like this: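 Reporter line: GeneBLAzer AR-UAS-bla-GripTite (HEK293). Steps: plate cells, 4 h rest, add compounds, 16 h at 37C, add LiveBLAzer B/G substrate, 2 h at RT, read fluorescence.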

The target is the same in assay [14]. The assay can be described thus: qHTS assay to identify small molecule agonists of the androgen receptor (AR) signaling pathway using the MDA cell line (AID 743040; also: nearly all actives have a fitted effect of over 20% in size). In short, it runs like this: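 Luciferase agonist assay: 16 h compound exposure at 37C without CO2 in MDA-kb2 AR-luc cells, whose MMTV promoter responds to both AR and GR. Luminescence measured after 30 min room-temperature incubation with ONE-Glo.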

Assay [15] has the same target. The assay can be described thus: qHTS assay to identify small molecule antagonists of the androgen receptor (AR) signaling pathway using the MDA cell line (AID 743042; also: nearly all actives have a fitted effect of over 55% in size; also: potency is read from the fitted curve at half-maximal effect). The gist of the method:
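Antagonist mode: compounds plus R1881 agonist added to MDA-kb2 AR-luc cells, incubated 16 h at 37C. Luciferase reporter luminescence quantified, with multiplexed CellTiter-Fluor readout for cell viability.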

Assay [16] addresses Estrogen receptor (Homo sapiens) (UniProt P03372). The assay can be described thus: qHTS assay to identify small molecule antagonists of the estrogen receptor alpha (ER-alpha) signaling pathway (AID 743069; active = well fitted curve in the direction sought with a large enough effect in the signal ratio in the repeat runs, not every such curve was filed as active; the % refers to the signal ratio; also: potency is read from the fitted curve at half-maximal effect). In short, it runs like this: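 Antagonist mode: compounds in DMSO were co-added with 17beta-estradiol to ER-alpha-bla HEK293 cells (2% charcoal-stripped serum) and left 18 h at 37C. Reporter inhibition was measured as FRET fluorescence after 2 h LiveBLAzer substrate at room temperature.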

For assay [17] the target is unchanged. The assay can be described thus: qHTS assay to identify small molecule agonists of the estrogen receptor alpha (ER-alpha) signaling pathway (AID 743075; calls by dose curve;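 also: HEK293 GripTite cells with ER-alpha and UAS-driven beta-lactamase reporter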).
Assay [18] shares this target. The assay can be described thus: qHTS assay to identify small molecule agonists of the estrogen receptor alpha (ER-alpha) signaling pathway using the BG1 cell line (AID 743079). Also: nearly all actives have a fitted effect of over 20% in size. Also: potency is read from the fitted curve at half-maximal effect.
Assay [19] in a line: qHTS assay to identify small molecule antagonists of the estrogen receptor alpha (ER-alpha) signaling pathway using the BG1 cell line (AID 743080; calls by dose curve;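 also: BG1 cells stimulated with 17beta-estradiol alongside compound; series mostly up to about 70 µM; nearly all actives have a fitted effect of over 25% in size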). In short, it runs like this: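 Quantitative HTS on the Tox21 10K library: BG1 cells with endogenous ER-alpha and ERE-luciferase reporter, 17beta-estradiol stimulation, 21.5 h compound exposure, luminescence endpoint with parallel fluorescence cytotoxicity counter-read.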

SMILES strings stand for the structures. Inconclusive results are not listed. Activity calls are given as the source filed them. Unless noted, calls follow the shape of the dose curve; as a rule, active = well fitted curve in the direction sought with a large enough effect in the repeat runs; inconclusive = weak or mixed curves; inactive = no such curve, though single readings can be large; an effect the other way counts as inactive or inconclusive.

Sequence of Aromatase (Homo sapiens) (P11511 whole entry, looked up): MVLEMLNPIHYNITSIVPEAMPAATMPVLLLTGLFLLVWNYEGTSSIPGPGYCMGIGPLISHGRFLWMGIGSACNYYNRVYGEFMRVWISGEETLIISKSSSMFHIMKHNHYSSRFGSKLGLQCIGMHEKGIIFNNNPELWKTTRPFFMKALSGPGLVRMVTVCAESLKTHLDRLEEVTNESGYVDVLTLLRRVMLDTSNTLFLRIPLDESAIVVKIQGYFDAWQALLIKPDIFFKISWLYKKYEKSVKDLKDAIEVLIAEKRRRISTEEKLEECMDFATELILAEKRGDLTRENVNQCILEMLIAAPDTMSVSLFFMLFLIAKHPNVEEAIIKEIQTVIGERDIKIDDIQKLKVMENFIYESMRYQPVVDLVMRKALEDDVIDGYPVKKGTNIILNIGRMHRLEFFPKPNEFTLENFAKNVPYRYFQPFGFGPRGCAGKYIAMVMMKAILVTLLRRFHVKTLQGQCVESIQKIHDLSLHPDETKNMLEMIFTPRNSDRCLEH
Sequence of Androgen receptor (Homo sapiens) (P10275 whole entry, looked up): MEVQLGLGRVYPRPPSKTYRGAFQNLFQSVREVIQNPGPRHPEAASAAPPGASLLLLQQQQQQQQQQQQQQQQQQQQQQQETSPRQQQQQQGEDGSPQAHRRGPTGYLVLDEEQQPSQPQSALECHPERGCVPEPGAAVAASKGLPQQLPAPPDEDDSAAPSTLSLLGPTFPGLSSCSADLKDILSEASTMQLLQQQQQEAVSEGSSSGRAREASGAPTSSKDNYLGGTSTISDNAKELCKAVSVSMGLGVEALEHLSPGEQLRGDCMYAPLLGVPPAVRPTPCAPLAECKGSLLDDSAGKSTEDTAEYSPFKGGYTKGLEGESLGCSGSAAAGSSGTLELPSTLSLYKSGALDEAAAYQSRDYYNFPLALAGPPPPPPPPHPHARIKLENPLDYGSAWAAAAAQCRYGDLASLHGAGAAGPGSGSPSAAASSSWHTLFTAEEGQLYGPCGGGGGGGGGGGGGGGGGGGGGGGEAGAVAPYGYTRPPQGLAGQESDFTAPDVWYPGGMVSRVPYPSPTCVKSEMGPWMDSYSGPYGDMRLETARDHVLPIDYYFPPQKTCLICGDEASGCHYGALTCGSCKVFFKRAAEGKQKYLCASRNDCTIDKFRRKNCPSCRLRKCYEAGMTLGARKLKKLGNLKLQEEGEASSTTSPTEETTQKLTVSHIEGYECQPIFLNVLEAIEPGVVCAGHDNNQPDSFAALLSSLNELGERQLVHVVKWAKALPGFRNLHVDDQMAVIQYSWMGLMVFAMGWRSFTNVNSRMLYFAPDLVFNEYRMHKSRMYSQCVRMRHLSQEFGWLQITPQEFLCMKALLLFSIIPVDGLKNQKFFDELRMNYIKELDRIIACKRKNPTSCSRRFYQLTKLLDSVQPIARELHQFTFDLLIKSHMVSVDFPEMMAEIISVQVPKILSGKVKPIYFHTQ
Sequence of Estrogen receptor (Homo sapiens) (P03372 whole entry, looked up): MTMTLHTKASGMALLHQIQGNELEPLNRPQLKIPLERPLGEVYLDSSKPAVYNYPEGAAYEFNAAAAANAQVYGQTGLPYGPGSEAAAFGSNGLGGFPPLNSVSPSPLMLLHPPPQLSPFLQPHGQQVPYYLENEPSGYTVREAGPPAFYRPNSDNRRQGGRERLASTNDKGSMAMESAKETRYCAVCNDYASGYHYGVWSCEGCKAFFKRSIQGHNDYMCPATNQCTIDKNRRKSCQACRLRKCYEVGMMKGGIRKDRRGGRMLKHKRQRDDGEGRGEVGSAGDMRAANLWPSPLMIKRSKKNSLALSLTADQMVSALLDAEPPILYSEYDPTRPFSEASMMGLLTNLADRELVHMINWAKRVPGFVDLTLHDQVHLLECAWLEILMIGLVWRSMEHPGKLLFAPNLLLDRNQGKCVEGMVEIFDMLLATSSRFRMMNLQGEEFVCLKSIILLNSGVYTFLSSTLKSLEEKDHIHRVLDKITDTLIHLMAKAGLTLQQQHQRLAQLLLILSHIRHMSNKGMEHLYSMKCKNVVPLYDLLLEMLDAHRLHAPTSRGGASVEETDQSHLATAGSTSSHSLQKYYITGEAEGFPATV

With `CC1C(=O)C[C@]2(C(C)C)C[C@H]12` (stereo partly drawn), the Potency entry in [1], in [2], in assay [3], in assay [4], in [5] and in [6] was “inactive” in each case. Also, the Potency entry in assay [7], in assay [8], in [9], in assay [10] and in [11] was “inactive” each time.

Regarding `O=Cc1ccc(Cl)cc1Cl`, the Potency result in assay [1], in assay [2], in assay [3], in assay [4], in assay [5] and in [7] was “inactive” each time. The Potency result in assay [8], in assay [9], in [12], in [10] and in assay [11] was “inactive” throughout.

Take `CC1CC(CC2CCC(N)C(C)C2)CCC1N` (stereo not drawn): the Potency entry in assay [1], in assay [14], in [15], in assay [9], in assay [16] and in [12] was “inactive” each time. Also, the Potency entry in assay [17], in assay [18] and in assay [11] was “inactive” in each case. Also, the Potency in assay [2] is 7.82 µM (active); in [3], 2.47 µM (active); in assay [4], 9.85 µM (active); in [6] it was 31.1 µM (active); in assay [10], 31.1 µM (active). Besides, the outcome in assay [13] was inactive.

With `O=S1OC[C@@H]2[C@H](CO1)[C@]1(Cl)C(Cl)=C(Cl)[C@@]2(Cl)C1(Cl)Cl` (stereo partly drawn), the Potency entry in assay [1], in assay [14], in assay [9], in assay [12], in assay [17] and in [10] was “inactive” in each case. Moreover, the Potency in assay [2] is 24.3 µM (active); in [3], 27.3 µM (active); in assay [4], 30.6 µM (active); in assay [11] it was 61.1 µM (active). Further, the result in assay [13] was inactive.

Consider `Cc1ccc(N)cc1C`, for which the Potency entry in [1], in [2], in assay [3], in assay [4], in [5] and in [8] was “inactive” each time. For the same molecule, the Potency result in assay [9], in assay [16], in [12], in assay [17], in assay [19] and in assay [10] was “inactive” each time. Also, the Potency entry in [11] was “inactive”. In addition, in assay [18], the Potency was 49 µM (active).

With `CCCCN=C=O`, the Potency result in assay [1], in assay [2], in assay [3], in [4], in assay [6] and in [7] was “inactive” each time. In addition, the Potency result in assay [8], in assay [9], in assay [10] and in [11] was “inactive” each time.

`C=C(C#N)CCC#N`: the Potency entry in assay [1], in assay [2], in [3], in assay [4], in assay [6] and in assay [7] was “inactive” in each case. The Potency entry in [8], in assay [9], in [16], in [12], in assay [17] and in [18] was “inactive” throughout. Moreover, the Potency result in assay [19], in assay [10] and in [11] was “inactive” in each case.

For `S=C=NCc1ccccc1`, the Potency result in [1], in assay [2], in [3], in [4], in [14] and in assay [6] was “inactive” throughout. Further, the Potency entry in assay [15], in assay [7], in assay [12], in assay [10] and in [11] was “inactive” in each case. Also, the molecule was classed as inactive in assay [13].

In the case of `COC(=O)C(Cl)C(=O)OC`, the Potency result in assay [1], in assay [2], in [3], in assay [4], in assay [6] and in assay [7] was “inactive” throughout. Further, the Potency result in assay [8], in assay [9], in [16], in assay [12], in assay [17] and in assay [18] was “inactive” in each case. Also, the Potency entry in [10] and in [11] was “inactive” each time.

As for `C/C(=C\c1ccccc1)[N+](=O)[O-]`, the Potency in assay [1] was 17.4 µM (active); in assay [2], 5.45 µM (active); in assay [3], 4.33 µM (active); in assay [4], 4.33 µM (active); in assay [15], 27.3 µM (active); in [7] it was 13.7 µM (active). Moreover, the Potency was 2.45 µM [cytotoxic] (active) in assay [16] and 19.3 µM (active) in assay [11]. For the same molecule, the Potency result in assay [14] and in [17] was “inactive” in each case.
